Among the data in PubChem BioAssay (NCI) are growth values, retold here.

Each structure is given as a SMILES string. About 83,000 compounds went through this panel and 20% of them were active in at least one assay; those are over-represented in the sample as a whole.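 Cells were grown in 96-well plates and exposed to the test compound at a single concentration for 48 hours; results are reported as percent growth, with values below 10 considered active.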 A number with no mark means an inactive call. Activity calls are given as the source filed them.

The test system of the assay is HL-60(TB) leukemia. In words: NCI-60 one-dose screen, 48 h (100 = growth as untreated, 0 = no growth, -100 = all killed). Particulars: 10 µM unless noted.
For the compound `CN1C(=O)N(C)C2C1NN=c1s/c(=C\C=C\c3ccccc3)c(=O)n12` (configuration not stated), the growth was 17.1%.
For the compound `COc1ccc2c(c1)[nH]c(=O)c1c3cc(C)c(C)cc3cn21`, the growth was -14.8% (active).
To `COc1ccc(C2c3ccc4ccccc4c3Oc3ncn(CCCn4ccnc4)c(=N)c32)cc1OC` (configuration not stated) belongs 40.7%.
Under `C1=CC2=CC=C3C=CC=C4C(c5nc6c7ccccc7c7ccccc7c6[nH]5)=CC(=C1)C2C34` (configuration not stated) stands 111%.
To `COc1ccc(NS(=O)(=O)c2ccc(C)cc2)c([N+](=O)[O-])c1` belongs 90.7%; to `O=C(Nc1nc2ccc(F)cc2s1)c1cccnc1Nc1ccc(Cl)cc1Cl`, 26.5%.
With `O=C(/C=C/c1ccc(F)cc1)N1CCN(C(=O)/C=C/c2ccc(C(F)(F)F)cc2)CC1`, the growth is 97%.
To `CC/C(=C(\c1ccc(OCCN2CCCCCCC2)cc1)c1ccc(OC(=O)C2CCCCC2)cc1)c1ccc(Cl)cc1` belongs 77.8%; to `COc1ccc(-c2nc3ccc(Cc4ccc5nc(-c6ccc(OC)cc6)[nH]c5c4)cc3[nH]2)cc1`, 9.66% (active); to `Clc1ccccc1N=Cc1ccc2c(c1)OCO2`, 94.6%.
To `Nc1nc(N)c2c(n1)NC(c1cccc(Nc3ccnc4cc(C(F)(F)F)ccc34)c1)CC(c1ccc(Br)cc1)=N2` (configuration not stated) belongs 43.1%; to `Cc1cc2c(-c3nc4ccccn4c3NC3CCCCC3)c(O)c(O)cc2c(O)c1-c1c(C)cc2c(-c3nc4ccccn4c3NC3CCCCC3)c(O)c(O)cc2c1O`, 29.1%; to `COc1ccc(/C=C(\C#N)n2nnc3cc(Cl)ccc32)cc1`, -6.14% (active).
For the compound `Nc1c(Cl)cccc1[N+](=O)[O-]`, the growth was 112%.
`CCSc1ccc([C@@H]2[C@@H](N)C(=O)N2c2cc(OC)c(OC)c(OC)c2)cc1`: the growth is -40.5% (active).
With `C=CC(=O)Nc1cccc(-c2nc(SC)nc(NCCN3CCOCC3)c2C#N)c1`, the growth is 94.9%.
On to `COc1cc(NC(=O)c2cc(OC)c3ccn(C)c3c2)cc2c1C[C@]1(C)CC[C@@H](O)C(C)(C)[C@H]1O2`, for which the growth was 31.5%.
Under `O=[N+]([O-])c1ccc(-c2cc3c(Nc4ccc(Sc5nc6ccccc6s5)c(Cl)c4)ncnc3s2)cc1` stands 21.6%; under `C#CCSc1nnnn1-c1ccc(Br)c(C)c1`, 88.4%; under `Cc1cc(-c2cc(O)ccc2Cl)cc2nnc(Nc3ccc(OCCN4CCCC4)cc3)nc12`, -63.5% (active).
Turning to `O=C(Nc1ccc(OS(=O)(=O)c2ccc(F)cc2)cc1)C12CC3CC(CC(C3)C1)C2`, the growth is 52.7%.
For `C[n+]1cc2cc3c(cc2c2ccccc21)OCO3`, the growth was 87.5%.
Under `N#CC(C#N)=Cc1c(-c2ccccc2)[nH]c2ccccc12` stands -7.65% (active); under `Cc1cc(O)cc(O)c1N=NC1=NCCS1`, 105%; under `Cc1ccc(S(=O)(=O)OC[C@]23CCC(C)(C)C[C@H]2C2=CC[C@@H]4[C@@]5(C)CCCNC(C)(C)[C@@H]5CC[C@@]4(C)[C@]2(C)CC3)cc1`, 24.5%.
In the case of `Clc1cccc(C2Cc3cnccc3-c3[nH]c4ccncc4c32)c1` (configuration not stated), the growth is 25.3%.
Under `CC1CN(CC(O)c2ccc(Br)cc2)CCO1` (configuration not stated) stands 85.4%; under `O=C1Nc2ccccc2/C1=N/N=C/c1ccsc1`, 99.4%.
To `NCCCN1CCCC1=O` belongs 90.1%.
On to `CN(C)c1ccc(-c2cc(-c3ccc(Nc4nc(Nc5ccc(Cl)cc5)nc(Nc5ccc(Cl)cc5)n4)cc3)nc(N)c2C#N)cc1`, for which the growth was 68%.
In the case of `CC1CCCN(CCCCOc2ccc(-c3ccc(C#N)cc3)cc2)C1` (configuration not stated), the growth is 92.6%.
On to `N#Cc1c(-c2ccccc2)cc(-c2ccc(Nc3nc(Nc4ccc(F)cc4)nc(Nc4ccc(F)cc4)n3)cc2)nc1N`, for which the growth was 14.2%.
Under `Cc1cccc2c(=O)c3c(sc12)c(NCCNCCO)nc1ccccc13` stands -58.4% (active); under `COc1ccc(-c2[nH][nH]c(=O)c2-c2nc3ccccc3s2)cc1`, 99.5%.
In the case of `O=C(Nc1ccc2ncnc(Nc3ccc(F)c(Cl)c3)c2c1)c1cccs1`, the growth is 89.7%.
Under `COc1cc(C2C(C#N)=C(N)OC3=C2C(=O)c2ccccc2C3=O)cc(OC)c1O` (configuration not stated) stands 90.9%.
Take `COc1ccc(/C(=C2/O[C@@H]([C@H]3COC(C)(C)O3)[C@H]3OC(C)(C)O[C@@H]23)c2cc(OC)c(OC)c(OC)c2)cc1O`: the growth is -0.369% (active).
